Measured values taken from PubChem BioAssay (NCATS).
Inconclusive results are not listed. A number with no mark means an inactive call. Active and inactive are the calls of the source. Calls follow the shape of the dose curve; as a rule, active = well fitted inhibition curve with a large enough effect; inconclusive = small, poorly fitted or top-dose-only effect; inactive = flat fitted curve, though single readings scatter. Where a SMILES comes first, the peptide text is derived from it. The star is where a group is joined. Cbz = O=C(OCc1ccccc1)*; CH2Cl = ClC*

The molecules below were run on CRL-7250 (assay: Cytotoxic Profiling of Annotated Libraries Using Quantitative High-Throughput Screening (AID 1296008; also: nearly all actives have a fitted effect of over 60% in size)). Settings: Five cell lines viability, CellTiter-Glo ATP luminescence, 48-72 h; max response: stronger effect = lower value.
Outline: (§1)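 Cells exposed to compounds for 48 or 72 hr at 37 degrees Celsius. Viability read as ATP-coupled luminescence with CellTiter-Glo after 10 min at room temperature.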
% is scaled to controls: 0 for no effect and ±100 for the full control effect; potency is read from the fitted curve at half-maximal effect.

Compound | Potency | max response [%]
Cn1cc(-c2ccc3c(c2)CCN3C(=O)Cc2cccc(C(F)(F)F)c2)c2c(N)ncnc21 | 16.4 µM (active) | 
CN(CC1COCCO1)S(=O)(=O)Nc1ccc2ccc3ncc(-c4cnn(C)c4)cc3c(=O)c2c1 (centres undefined) | 5.8 µM (active) | 
CC(C)c1ccc(NC(=O)c2cccs2)c(-c2nc3ccccc3[nH]c2=O)c1 |  | 4.02
CC(C)n1nc(C#Cc2ccccc2)c2c(N)ncnc21 | 16.4 µM (active) | 
CCn1c(=O)c(-c2ccc(Cl)cc2Cl)cc2cnc(Nc3ccc(N4CCNCC4)c(F)c3)nc21 | 1.16 µM (active) | 
COc1ccccc1N1CCN(c2ncnc3n[nH]c(Br)c23)CC1 |  | -14.5
CC1(C)CCCC2(C)C1C(=O)C=C(C(=O)O)C2(O)C(=O)O (centres undefined) |  | -16
CS(=O)(=O)Nc1ccc2oc3c(OC(F)F)ccc(C(=O)Nc4c(Cl)cncc4Cl)c3c2c1 |  | -13.5
NC(=O)N1CCC(CC(=O)N2CCC(C3c4ncc(Br)cc4CCc4cc(Cl)cc(Br)c43)CC2)CC1 (centres undefined) |  | -10.9
CCS(=O)c1nc(-c2cccc(OCc3ccccc3)c2)cc(C(F)(F)F)n1 (centres undefined) |  | 1.1
Cc1cc(F)ccc1[C@H]1C[C@@H](N2CCN3C(=O)CC[C@H]3C2)CCN1C(=O)N(C)[C@H](C)c1cc(C(F)(F)F)cc(C(F)(F)F)c1 |  | 2.7

Each molecule was assayed on HEK293 in the same assay as above. Settings: Five cell lines viability, CellTiter-Glo ATP luminescence, 48-72 h; max response: stronger effect = lower value.
Outline: as §1

Compound | Potency | max response [%]
Nc1cccc(CNC(=O)c2ccc(Oc3ccc(OCc4cccc(F)c4)cc3)nc2)c1 | 11.6 µM (active) | 
C=C1C(=O)O[C@@H]2[C@H]1CC[C@H](C)C(CCC(=O)O)C2(C)O (some centres undefined) | 23.1 µM (active) | 
C/C=C(/C)C(=O)O[C@H]1C=C(CO)C(=O)[C@H](OC(=O)/C(C)=C/CO)[C@H]1C(C)C | 3.6 µM (active) | 
COc1cc(-n2cnc3cc(-c4ccc(Cl)cc4)sc3c2=O)ccc1OCCN1CCCC1 | 10.3 µM (active) | 
C=CS(=O)(=O)NC1CCN(C(=O)CNc2cc(I)c(Cl)cc2OC)CC1 | 8.2 µM (active) | 
CC(OC1OCCN(Cc2n[nH]c(=O)[nH]2)C1c1ccc(F)cc1)c1cc(C(F)(F)F)cc(C(F)(F)F)c1 (centres undefined) | 11.6 µM (active) | 
CC1CCCC(O)CC(=O)c2c(O)cc(O)cc2CC(=O)O1 (centres undefined) | 8.05 µM (active) | 
Cc1nc(Nc2cnn(C3CCNCC3)c2)nc2c1N(C)C(=O)c1cc3ccccc3cc1N2C | 25.9 µM (active) | 
Cn1ncc(Cl)c1-c1cc(C(=O)NC(CN)Cc2ccc(F)c(F)c2)oc1Cl (centres undefined) | 0.231 µM (active) | 
C=C1CC(=O)C2OC2(C)CC2OC(=O)C(=C)C2C(O)C1OC(=O)/C(C)=C\C (centres undefined) | 6.4 µM (active) | 
Cn1sc(=O)n(Cc2ccccc2)c1=O | 6.51 µM (active) | 
CC(=O)OC1[C@H]2[C@@H](C[C@@H](C)[C@@H]3C=CC(=O)[C@@]13C)OC(=O)[C@@H]2C (some centres undefined) | 16.4 µM (active) | 
C=C1CC2[C@@]3(C)C=CC(=O)C(C)(C)C3=C(O)C(=O)[C@@]2(C)C2(C(=O)OC)C(=O)C(C)OC(=O)[C@@]12C (some centres undefined) | 7.96 µM (active) | 
CC(C)C[C@H](NC(=O)CNC(=O)OCc1ccccc1)C(=O)N[C@@H](Cc1ccccc1)C(=O)CCl (Cbz-Gly-Leu-Phe-CH2Cl) | 9.2 µM (active) | 
O=C(Nc1ccc2[nH]nc(-c3ccncc3)c2c1)[C@@H]1CCN(CC(=O)N2CCN(c3ccc(-c4ncccn4)cc3)CC2)C1 | 10.3 µM (active) | 
CCN1CCN(Cc2ccc(NC(=O)c3ccc(C)c(Oc4ccnc5[nH]ccc45)c3)cc2C(F)(F)F)CC1 | 9.04 µM (active) | 
C=CC(=O)N1CCN(C(=O)CNc2cc(-c3ccccc3Cl)c(Cl)cc2OC)CC1 | 18.4 µM (active) | 
N#Cc1cnc2c(Cl)cc(NCc3cn(CCN4CCCCCC4)nn3)cc2c1Nc1ccc(F)c(Cl)c1 | 18.4 µM (active) | 
Cn1ncc(Cl)c1-c1cc(C(=O)N[C@H](CN)Cc2cccc(F)c2)sc1Cl | 1.3 µM (active) | 
CC(C)CC(=O)c1c(O)cc2c(c1O)C(CC(C)C)C1=C(O2)C(C)(C)C(=O)C(C)(C)C1=O (centres undefined) | 5.63 µM (active) | 
Cc1cc(-c2nc3cc(F)ccc3s2)ccc1NC(=O)[C@@H](N)CCCCN | 14.6 µM (active) | 
Cc1cc(F)c(C(=O)Nc2cccc(-c3nncn3C(C)C)n2)cc1-n1cnc(C2CC2)c1 | 10 µM (active) | 
C=C(C=O)[C@]1(O)C[C@@]2(C)C(=CC1=O)C=C[C@H](OC(=O)/C=C/C=C/[C@H](C)CC)[C@@H]2C | 3.99 µM (active) | 
C/C1=C\CCC2=CC(OC2=O)C(C)(C)/C=C/C1=O (centres undefined) | 6.51 µM (active) | 
CC[C@@H](C)[C@@H]1OC2(C=C[C@H]1C)C[C@@H]1C[C@H](C/C=C(\C)[C@H](O[C@H]3C[C@H](OC)[C@H](O[C@H]4C[C@H](OC)[C@H](NC(C)=O)[C@H](C)O4)[C@H](C)O3)[C@H](C)/C=C/C=C3\CO[C@H]4[C@H](O)C(C)=C[C@@H](C(=O)O1)[C@@]34O)O2 (some centres undefined) | 3.21 µM (active) | 
Cn1ncc(Cl)c1-c1cc(C(=O)N[C@H](CN)Cc2ccc(F)c(F)c2)oc1Cl | 0.366 µM (active) | 
N#CC(CCCN1CCC(O)(c2ccc(Cl)cc2)CC1)(c1ccccc1)c1ccccc1 |  | -108
CNc1ccc([N+](=O)[O-])c(Nc2ccc3[nH]ncc3c2)n1 | 18.4 µM (active) | 
